Reference: PubChem BioAssay (NCATS)
Inconclusive results are not listed. Activity calls are given as the source filed them. Unless noted, the call rests on the fitted dose curve; in most records, active means well fitted curve in the direction sought with a large enough effect; inconclusive means small, poorly fitted or top-dose-only effect, or another doubt; inactive means no such curve, though single readings can be large; an effect the other way counts as inactive or inconclusive.

What was measured:
[1] = Cell Viability - HepG2 (AID 433; calls by dose curve;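 further: potency means the concentration at half of the fitted maximal effect; potency for ATP loss meaning cytotoxicity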); conditions: qHTS
Outline: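 Cytotoxicity is scored as loss of intracellular ATP in HepG2 cells exposed to compounds for 40 h. Concentration-response curves, normalized to DMSO and 100 uM tamoxifen, give AC50 values.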

[2] = Cell Viability - Mesenchymal (AID 546); conditions: mesenchymal cells viability, qHTS; activity change, negative = cytotoxicity: at 91.7 µM (top of the series);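 further: cells exposed to compound for 40 hours before reading; 0% = DMSO only and -100% = 100 µM tamoxifen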
Outline: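 In this qHTS cytotoxicity format, glomerulus-derived human mesenchymal kidney cells received compound for 40 hr, then luciferase-based ATP quantitation. Concentration-response data were fitted with the Hill equation.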

[3] = Cell Viability - LYMP1-003 - Assay at 40 hr (AID 964); further: on the % scale 0 is the no-effect control and ±100 the full control effect; nearly all actives have a fitted effect of over 60% in size
Outline: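 LYMP1-003 lymphoblastoid cells, 2500/well; 5 hr preincubation, 40 hr compound exposure, 37 C; CellTiter-Glo 30 min RT; luminescence; Hill-fit AC50. Positive control tetraoctylammonium bromide.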

[4] = Cell Viability - LYMP2-013 (AID 970);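 further: 0% = DMSO only and full inhibition = tetraoctylammonium bromide control; nearly all actives have a fitted effect of over 55% in size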
Outline: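 CellTiter-Glo luminescence (cellular ATP) read after 30 min at RT. Cells: human lymphoblastoid line, 2500/well, 24 hr compound exposure at 37 C. Tetraoctylammonium bromide positive control; AC50 via standard Hill fit of qHTS titrations.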

[5] = Cell Viability - LYMP2-017 (AID 972);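 further: cells exposed to compound for 24 hours at 37 °C; on the % scale 0 is the no-effect control and ±100 the full control effect; nearly all actives have a fitted effect of over 55% in size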
Outline: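 Luminescent ATP read-out (CellTiter-Glo, 30 min RT) reports viable cell number. Cells: human lymphoblastoid line, 2500 per well, 5 hr preincubation, 24 hr compound exposure at 37 C. AC50 is derived from qHTS concentration-response data using the standard Hill model.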

[6] = Cell Viability - LYMP2-021 (AID 974);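 further: compound exposure lasts 24 hours at 37 °C; on the % scale 0 is the no-effect control and ±100 the full control effect; nearly all actives have a fitted effect of over 55% in size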
Outline: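 ATP luminescence (CellTiter-Glo, 30 min RT) after 24 h compound exposure at 37 C; 2500 human lymphoblastoid cells/well, 5 h settle beforehand. Cytotoxicity = concentration-dependent ATP drop, AC50 by Hill fit.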

[7] = Cell Viability - LYMP2-023 (AID 975);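 further: cellular ATP measured by luciferase luminescence as viability proxy; cells exposed to compound for 24 hours at 37 °C; plate controls were DMSO only for no effect and 92 µM tetraoctylammonium bromide control for full effect; nearly all actives have a fitted effect of over 55% in size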
Outline: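 CellTiter-Glo luminescence after 30 min at room temperature; decrease in intracellular ATP reflects toxicity. Cells: human lymphoblastoid line, 2500/well, 24 hr compound exposure at 37 C. AC50 fitted to standard Hill equation from concentration-response.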

[8] = Cell Viability - LYMP2-025 (AID 976);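 further: plate controls were DMSO only for no effect and tetraoctylammonium bromide control for full effect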
Outline: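 CellTiter-Glo luminescence (cellular ATP) after 24 h compound exposure at 37 C; LYMP2-025 human lymphoblastoid cells, 2500/well, complete medium. Tetraoctylammonium bromide positive control. AC50 by Hill equation fit of qHTS concentration-response.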

[9] = Cell Viability - LYMP2-002 (AID 977);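 further: plate controls were DMSO only for no effect and 92 µM tetraoctylammonium bromide for full effect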
Outline: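 In this qHTS viability screen, 2500 human lymphoblastoid cells per well receive compound for 24 hr at 37 C, and luciferase-based ATP luminescence gives the viability signal. Tetraoctylammonium bromide serves as positive control.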

[10] = Cell Viability - LYMP2-012 (AID 982)
[11] = Cell Viability - LYMP2-014 (AID 983);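 further: plate controls were DMSO only for no effect and 92 µM tetraoctylammonium bromide for full effect; nearly all actives have a fitted effect of over 50% in size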
Outline: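 2500 cells/well, 5 hr 37 C; cpd 24 hr 37 C, complete medium; CellTiter-Glo 30 min RT, luminescence; ATP loss = toxicity; AC50 via Hill eqn; tetraoctylammonium bromide positive control.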

[12] = Cell Viability - LYMP2-016 (AID 984)
Outline: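 Acute toxicity in a Coriell human lymphoblastoid line is scored as loss of intracellular ATP over 24 h of treatment in complete medium. CellTiter-Glo signal is fitted across concentrations with the Hill equation to give AC50.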

[13] = Cell Viability - LYMP2-018 (AID 985);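 further: plate controls were DMSO only for no effect and tetraoctylammonium bromide at 92 µM for full effect; nearly all actives have a fitted effect of over 50% in size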
Outline: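 2500 cells/well; 5 hr 37 C; cmpd 24 hr 37 C, complete medium; CellTiter-Glo 30 min RT; luminescence. Tetraoctylammonium bromide positive control. AC50 via Hill fit.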

[14] = Cell Viability - LYMP2-020 (AID 986)
Outline: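 qHTS, 2500 cells/well; 5 hr then 24 hr compound exposure, 37 C; CellTiter-Glo luminescence after 30 min RT; ATP decrease taken as cytotoxicity; AC50 via Hill equation; tetraoctylammonium bromide positive control.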

[15] = Cell Viability - LYMP2-022 (AID 987)
Outline: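 Luminescent ATP read-out (CellTiter-Glo, 30 min, RT) after 24 hr, 37 C compound exposure of 2500 human lymphoblastoid cells/well in complete medium. Cytotoxicity taken as concentration-dependent ATP loss; AC50 from standard Hill equation.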

[16] = Cell Viability - LYMP2-024 (AID 988);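 further: plate controls were DMSO only for no effect and 92 µM tetraoctylammonium bromide for full effect; nearly all actives have a fitted effect of over 60% in size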
Outline: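 ATP-based luminescence (CellTiter-Glo, 30 min RT) after 24 h compound exposure at 37 C of 2500 lymphoblastoid cells/well; decrease in ATP taken as cytotoxicity. qHTS concentration-response fitted to standard Hill equation for AC50.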

[17] = Cell Viability - LYMP1-002 - Assay at 40 hr (AID 994);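 further: 0% = DMSO only and full inhibition = 92 µM tetraoctylammonium bromide; nearly all actives have a fitted effect of over 60% in size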
Outline: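 qHTS cytotoxicity; 2500 cells/well, 5 hr 37 C settle, compound 40 hr 37 C. CellTiter-Glo, 30 min RT, luminescence (ATP). Concentration-response, Hill fit → AC50. Pos. ctrl tetraoctylammonium bromide.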

[18] = qHTS assay for small molecule antagonists of retinoid X receptor alpha signaling (AID 588546; active means well fitted inhibition curve with a large enough effect in the signal ratio, with a control signal flat, not every such curve was filed as active; the % refers to the signal ratio;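 further: cells stimulated with 9-cis-retinoic acid as agonist; on the % scale 0 is the no-effect control and ±100 the full control effect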); conditions: HEK293T RXRa-UAS-bla, beta-lactamase ratio, antagonist mode; measured here: W530 green channel, cytotoxicity proxy
Outline: (§1)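 Beta-lactamase reporter inhibition, read as CCF4 fluorescence ratio (ex 405, em 460/530 nm) after 2 h at RT. HEK293T UAS-bla cells, 2500/well, were stimulated with 9-cis-RA at 500 or 100 nM final alongside test compound for 18 h at 37 C.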

[19] = molecular target: Retinoic acid receptor RXR-alpha (Homo sapiens) (UniProt P19793); test: as above; conditions: HEK293T RXRa-UAS-bla, beta-lactamase ratio, antagonist mode
Outline: as §1

[20] = qHTS assay for environmental chemicals that activate the Aryl hydrocarbon Receptor (AhR) signaling pathway (AID 651777); conditions: 1A2-DRE human hepatoma cells, luciferase, 24 h; activation: stronger effect = higher value; further: % of control where 0% means no effect; nearly all actives have a fitted effect of over 15% in size
Outline: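 Concentration–response screening used 1,200 1A2-DRE cells per well, 24 hr compound exposure (37 C, 5% CO2), and One-Glo luminescence as the AhR-driven CYP1A2 reporter signal.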

Sequence of Retinoic acid receptor RXR-alpha (Homo sapiens) (P19793 whole entry, looked up): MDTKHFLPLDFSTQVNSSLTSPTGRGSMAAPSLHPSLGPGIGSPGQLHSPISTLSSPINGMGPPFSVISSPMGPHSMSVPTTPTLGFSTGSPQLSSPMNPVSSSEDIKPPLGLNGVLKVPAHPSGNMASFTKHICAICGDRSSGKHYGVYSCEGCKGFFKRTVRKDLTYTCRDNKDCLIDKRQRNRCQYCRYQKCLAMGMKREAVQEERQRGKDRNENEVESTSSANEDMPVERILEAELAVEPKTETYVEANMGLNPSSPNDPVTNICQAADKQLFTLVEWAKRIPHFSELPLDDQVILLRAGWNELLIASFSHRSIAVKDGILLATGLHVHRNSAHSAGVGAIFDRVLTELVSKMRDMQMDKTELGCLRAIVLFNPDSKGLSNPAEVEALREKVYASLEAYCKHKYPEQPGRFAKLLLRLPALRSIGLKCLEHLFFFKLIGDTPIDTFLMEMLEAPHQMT

CCNC(=S)NCC
inactive: Potency [1] > 92 µM | Potency [2] | Potency [3] | Potency [4] | Potency [5] | Potency [6] | Potency [7] | Potency [8] | Potency [9] | Potency [10] | Potency [11] | Potency [12] | Potency [13] | Potency [14] | Potency [15] | Potency [16] | Potency [17] | max response [19] 14.7% | activation [20] 1.67%
-3.33%: max response [18]

O=C(O)/C=C/c1ccc(/C=C/C(=O)O)cc1
-0.222%: max response [18]
inactive: Potency [1] > 92 µM | Potency [2] | Potency [3] | Potency [4] | Potency [5] | Potency [6] | Potency [7] | Potency [8] | Potency [9] | Potency [10] | Potency [11] | Potency [12] | Potency [13] | Potency [14] | Potency [15] | Potency [16] | Potency [17] | max response [19] 14.1% | activation [20] 0.407%

c1ccc(SCCSc2ccccc2)cc1
0.714%: max response [18]
inactive: Potency [1] > 92 µM | Potency [2] | Potency [3] | Potency [4] | Potency [5] | Potency [6] | Potency [7] | Potency [8] | Potency [9] | Potency [10] | Potency [11] | Potency [12] | Potency [13] | Potency [14] | Potency [15] | Potency [16] | Potency [17] | max response [19] -1.47% | activation [20] 14.7%

c1ccc2ncccc2c1
-0.528%: max response [18]
inactive: Potency [1] > 92 µM | Potency [2] | Potency [3] | Potency [4] | Potency [5] | Potency [6] | Potency [7] | Potency [8] | Potency [9] | Potency [10] | Potency [11] | Potency [12] | Potency [13] | Potency [14] | Potency [15] | Potency [16] | Potency [17] | max response [19] 0.834% | activation [20] -0.0283%

CCCCCCc1ccc(-c2ccc(C#N)cc2)cc1
-7.3%: max response [18]
inactive: Potency [1] > 92 µM | Potency [2] | Potency [3] | Potency [4] | Potency [5] | Potency [6] | Potency [7] | Potency [8] | Potency [9] | Potency [10] | Potency [11] | Potency [12] | Potency [13] | Potency [14] | Potency [15] | Potency [16] | Potency [17] | max response [19] -14.6%

O=c1[nH]ncc2ccccc12
-5.72%: max response [18]
inactive: Potency [1] > 92 µM | Potency [2] | Potency [3] | Potency [4] | Potency [5] | Potency [6] | Potency [7] | Potency [8] | Potency [9] | Potency [10] | Potency [11] | Potency [12] | Potency [13] | Potency [14] | Potency [15] | Potency [16] | Potency [17] | max response [19] 13% | activation [20] 0.167%

CCOC(=O)C1OC1c1ccccc1 (stereo not drawn)
inactive: Potency [1] > 92 µM | Potency [2] | Potency [3] | Potency [4] | Potency [5] | Potency [6] | Potency [7] | Potency [8] | Potency [9] | Potency [10] | Potency [11] | Potency [12] | Potency [13] | Potency [14] | Potency [15] | Potency [16] | Potency [17] | max response [19] 9.69% | activation [20] -0.0092%
-0.854%: max response [18]

C/C(Cl)=C/CCl
inactive: Potency [1] > 92 µM | Potency [2] | Potency [3] | Potency [4] | Potency [5] | Potency [6] | Potency [7] | Potency [8] | Potency [9] | Potency [10] | Potency [11] | Potency [12] | Potency [13] | Potency [14] | Potency [15] | Potency [16] | Potency [17] | max response [19] 6.91% | activation [20] 0.708%
-2.04%: max response [18]

OCC(CBr)(CBr)CBr
inactive: Potency [1] > 92 µM | Potency [2] | Potency [3] | Potency [4] | Potency [5] | Potency [6] | Potency [7] | Potency [8] | Potency [9] | Potency [10] | Potency [11] | Potency [12] | Potency [13] | Potency [14] | Potency [15] | Potency [16] | Potency [17] | max response [19] 0.481% | activation [20] 7.86%
-12.3%: max response [18]

CCCCCCCCOc1ccc(C(=O)O)cc1
-3.84%: max response [18]
inactive: Potency [1] > 92 µM | Potency [2] | Potency [3] | Potency [4] | Potency [5] | Potency [6] | Potency [7] | Potency [8] | Potency [9] | Potency [10] | Potency [11] | Potency [12] | Potency [13] | Potency [14] | Potency [15] | Potency [16] | Potency [17] | max response [19] -6.4% | activation [20] 8.38%

CC(=O)OCc1ccc2c(c1)OCO2
8.84%: max response [18]
inactive: Potency [1] > 92 µM | Potency [2] | Potency [4] | Potency [5] | Potency [6] | Potency [7] | Potency [8] | Potency [9] | Potency [10] | Potency [11] | Potency [12] | Potency [13] | Potency [14] | Potency [15] | Potency [16] | Potency [17] | max response [19] 24.9% | activation [20] 1.36%

C=Cc1cccc(C)c1
inactive: Potency [1] > 92 µM | Potency [2] | Potency [3] | Potency [4] | Potency [5] | Potency [6] | Potency [7] | Potency [8] | Potency [9] | Potency [10] | Potency [11] | Potency [12] | Potency [13] | Potency [14] | Potency [15] | Potency [16] | Potency [17] | max response [19] -5.75% | activation [20] -0.0469%
-7.34%: max response [18]

C=CC1CO1 (stereo not drawn)
-2.46%: max response [18]
inactive: Potency [1] > 92 µM | Potency [2] | Potency [3] | Potency [4] | Potency [5] | Potency [6] | Potency [7] | Potency [8] | Potency [9] | Potency [10] | Potency [11] | Potency [12] | Potency [13] | Potency [14] | Potency [15] | Potency [16] | Potency [17] | max response [19] -9.54% | activation [20] -0.433%
